Drawing on PubChem BioAssay AID720485 (Milwaukee Institute for Drug Discovery, 2013), this text covers inhibition for 15 molecules.

This is one part of the list. Activity calls are given as the source filed them.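 How the source made its calls: active means percent inhibition of 50% or more; inactive means the rest.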

This assay relates to Hepatitis C virus NS3 helicase. The assay can be described thus: NS3h DNA-binding blockers re-examined – biochemical, fluorescence polarization, ChemBridge library, confirmation (AID 720485). The following applies: NS3h binding to Cy5-dT15 DNA, at 100 µM, active compounds read high. (In general: Polarisation of emitted light reports the rotation of a fluorescent probe.)
By inhibition is commonly meant the percentage by which the read-out fell short of the control. Regarding `Cc1ccc(C(=O)NCCNc2ccc([N+](=O)[O-])cc2)cc1`, the inhibition was 16.1% (inactive). Take `CCN(CC)c1ccc(C=C2C(=O)N(C)C(=O)N(C)C2=O)c(O)c1`: the inhibition is 12.9% (inactive).

Turning to `CC(C)(C)N1C(=O)NC(=O)C(=Cc2cccs2)C1=O`, the inhibition is 20.3% (inactive). As for `COc1cc(C=C2C(=O)NC(=O)NC2=O)ccc1OCCOc1ccc([N+](=O)[O-])cc1`, the figure is 2.33% (inactive); as for `O=C1NC(=O)C(=Cc2cc([N+](=O)[O-])cc(Br)c2O)C(=O)N1`, 19.3% (inactive). As for `CCN(CC)c1ccc(NC(=O)/C(=C\c2ccccc2)NC(C)=O)cc1`, the figure is 23.5% (inactive); as for `Cc1ccc(C(=O)C[n+]2cc(-c3ccccc3)n3c2CCCCC3)cc1`, 0.212% (inactive); as for `COc1cc(/C(O)=C(\C#N)c2nc3ccccc3n2C)cc(OC)c1OC`, 7.62% (inactive). In the case of `C=CCN1C(=O)/C(=C\c2cc(OC)c(O)c([N+](=O)[O-])c2)C(=O)NC1=S`, the inhibition is 37.2% (inactive). With `CCOc1ccc(C=C2C(=O)NC(=O)NC2=O)cc1Cl`, the inhibition is 16.1% (inactive).

On to `O=C(NC(=S)Nc1ccc(-c2nc3cc(Cl)ccc3o2)cc1)c1ccco1`, for which the inhibition is 11.8% (inactive). Next, `O=c1c2c(nc3cc(-c4cccc(F)c4)[nH]n13)CCS2`: 41.5% (inactive); `COc1ccc(C(=O)Oc2ccc3oc(=O)cc(C)c3c2)cc1OC`: 0.212% (inactive); `COc1ccc(N2C(=O)C=CC2=O)c([N+](=O)[O-])c1`: 65.8% (active). As for `N#Cc1c(N)nc2sc(C(=O)Nc3ccccc3)c(N)c2c1-c1ccco1`, the figure is 4.44% (inactive).
